About 8,800 targets were measured; listed, in parts, are those with a hit and a random draw of the rest. About 0.5% of all pairs of compound and target were hits. A number with no mark means an inactive call.

What all share (assay): log2 fold change, soluble protein after heating vs DMSO (PISA); higher = thermal stabilisation; K562 lysate, 10 uM; active = over 0.2 and 3.5 SD of the protein, either way, in both replicates (recomputed)
Compound in one assay: C#Cc1cccc(Nc2ncnc3cc(OCCOC)c(OCCOC)cc23)c1 [erlotinib]
Put shortly:
(§1)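 Log-two fold change in thermal stability relative to solvent controls is reported from duplicates. For each sample, crude K562 extract from dounce-homogenised pellets in PBS pH 7.4 with 1 mM MgCl2, at 1 mg/mL protein, was treated with 10 μM compound for 30 min. Aliquots heated for 3 min across 48°C-58°C were pooled, brought to 0.5% NP-40 at 4°C and cleared at 21,000xg for 90 min. The supernatant was quantified by TMTpro 16plex LC-MS/MS with channel sums equalised.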

Compound in assay [1]: C/C(=N\NC(=O)C1=CC(=CC=C1)S(=O)(=O)N2CCOCC2)/C3=C(C=CC(=C3)Cl)O
Put shortly: as §1

Compound in assay [2]: C1=CC(=CC=C1C2=NC3=C(N2)C=C(C=C3)C(=O)N)OC4=CC=C(C=C4)Cl
A digest of the protocol:
as §1

Compound in assay [3]: C1=CC2=C(C=CC(=C2)/C=C\3/C(=O)NC(=NCC4=CC=CS4)S3)N=C1
A digest of the protocol:
as §1

Compound in assay [4]: C1=CC2=NC=CN=C2C=C1/C=C/3\C(=O)NC(=O)S3
Put shortly: as §1

Compound in assay [5]: C1=CC=C(C=C1)C2=NC(=C(N2)C3=CC=NC=C3)C4=CC(=C(C=C4)Cl)O
A digest of the protocol:
as §1

Compound in assay [6]: C1=CC=C2C(=C1)C3=NNC4=CC=CC(=C43)C2=O
A digest of the protocol: as §1

Compound in assay [7]: C1CCN(C1)C(=O)NC2=CC=CC(=C2)NC3=NC=C(C(=N3)NCCC4=CN=CN4)Br
Put shortly:
as §1

Compound in assay [8]: C1CN(CCC1(CC2=CC=C(C=C2)Cl)N)C3=NC=NC4=C3C=CN4
A digest of the protocol:
as §1

Compound in another assay: C1COCCN1CCN2C3=CC=CC=C3N=C2NC(=O)C4=CC(=CC=C4)[N+](=O)[O-] [IRAK-1-4 Inhibitor I]
A digest of the protocol:
as §1

Sequence of UniProt Q9UI10 (Q9UI10 whole entry, looked up): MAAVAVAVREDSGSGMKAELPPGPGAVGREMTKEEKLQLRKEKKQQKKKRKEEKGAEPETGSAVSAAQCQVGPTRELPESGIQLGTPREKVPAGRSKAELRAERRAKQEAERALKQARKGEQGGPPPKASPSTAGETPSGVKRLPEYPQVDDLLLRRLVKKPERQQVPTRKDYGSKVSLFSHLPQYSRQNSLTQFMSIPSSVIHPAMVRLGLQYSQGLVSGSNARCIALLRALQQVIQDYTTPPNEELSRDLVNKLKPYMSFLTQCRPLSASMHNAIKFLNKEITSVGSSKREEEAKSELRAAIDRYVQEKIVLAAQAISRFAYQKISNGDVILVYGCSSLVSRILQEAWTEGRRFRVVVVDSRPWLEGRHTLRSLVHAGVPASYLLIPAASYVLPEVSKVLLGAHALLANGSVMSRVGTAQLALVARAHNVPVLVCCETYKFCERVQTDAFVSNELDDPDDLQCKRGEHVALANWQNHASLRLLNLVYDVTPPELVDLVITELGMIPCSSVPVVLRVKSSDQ
Sequence of UniProt O60645 (O60645 whole entry, looked up): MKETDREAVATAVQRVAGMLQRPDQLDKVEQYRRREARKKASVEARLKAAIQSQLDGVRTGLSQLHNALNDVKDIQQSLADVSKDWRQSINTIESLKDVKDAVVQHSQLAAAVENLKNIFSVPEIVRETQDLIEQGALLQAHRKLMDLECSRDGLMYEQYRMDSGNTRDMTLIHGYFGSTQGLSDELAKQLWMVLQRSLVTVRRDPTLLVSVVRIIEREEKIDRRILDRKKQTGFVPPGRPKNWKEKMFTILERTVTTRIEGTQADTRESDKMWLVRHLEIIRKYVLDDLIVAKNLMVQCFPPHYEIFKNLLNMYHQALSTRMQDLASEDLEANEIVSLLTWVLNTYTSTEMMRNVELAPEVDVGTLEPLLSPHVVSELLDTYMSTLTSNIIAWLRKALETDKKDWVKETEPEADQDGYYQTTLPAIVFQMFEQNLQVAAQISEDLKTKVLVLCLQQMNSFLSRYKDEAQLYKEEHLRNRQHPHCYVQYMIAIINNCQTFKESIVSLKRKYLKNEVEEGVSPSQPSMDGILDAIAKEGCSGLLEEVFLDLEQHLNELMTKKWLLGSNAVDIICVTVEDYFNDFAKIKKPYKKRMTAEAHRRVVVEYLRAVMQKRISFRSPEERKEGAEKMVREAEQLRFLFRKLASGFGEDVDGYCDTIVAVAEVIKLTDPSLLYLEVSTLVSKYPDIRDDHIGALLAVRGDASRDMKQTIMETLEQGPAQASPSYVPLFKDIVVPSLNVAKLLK
Sequence of UniProt Q8TAG9 (Q8TAG9 whole entry, looked up): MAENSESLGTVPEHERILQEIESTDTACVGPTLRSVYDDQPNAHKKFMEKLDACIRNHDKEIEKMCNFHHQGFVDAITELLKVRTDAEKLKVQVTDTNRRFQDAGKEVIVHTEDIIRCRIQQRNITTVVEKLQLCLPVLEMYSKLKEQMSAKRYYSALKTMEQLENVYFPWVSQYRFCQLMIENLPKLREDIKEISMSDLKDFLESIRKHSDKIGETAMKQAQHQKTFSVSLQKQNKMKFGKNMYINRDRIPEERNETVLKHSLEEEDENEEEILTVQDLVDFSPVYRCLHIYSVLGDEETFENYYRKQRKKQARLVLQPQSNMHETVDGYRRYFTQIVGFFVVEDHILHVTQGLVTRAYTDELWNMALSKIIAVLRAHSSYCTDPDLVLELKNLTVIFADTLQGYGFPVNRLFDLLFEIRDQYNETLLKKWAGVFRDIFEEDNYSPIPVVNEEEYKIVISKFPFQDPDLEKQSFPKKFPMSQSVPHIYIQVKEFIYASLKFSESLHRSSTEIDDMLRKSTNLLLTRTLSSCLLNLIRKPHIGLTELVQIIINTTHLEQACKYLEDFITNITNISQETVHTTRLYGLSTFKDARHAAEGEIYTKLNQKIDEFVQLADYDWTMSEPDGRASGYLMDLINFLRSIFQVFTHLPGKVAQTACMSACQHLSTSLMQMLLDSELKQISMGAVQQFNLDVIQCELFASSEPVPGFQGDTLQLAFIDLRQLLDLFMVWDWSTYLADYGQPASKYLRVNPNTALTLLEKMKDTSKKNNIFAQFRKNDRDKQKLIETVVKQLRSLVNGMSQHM
Sequence of UniProt Q9BQS8 (Q9BQS8 whole entry, looked up): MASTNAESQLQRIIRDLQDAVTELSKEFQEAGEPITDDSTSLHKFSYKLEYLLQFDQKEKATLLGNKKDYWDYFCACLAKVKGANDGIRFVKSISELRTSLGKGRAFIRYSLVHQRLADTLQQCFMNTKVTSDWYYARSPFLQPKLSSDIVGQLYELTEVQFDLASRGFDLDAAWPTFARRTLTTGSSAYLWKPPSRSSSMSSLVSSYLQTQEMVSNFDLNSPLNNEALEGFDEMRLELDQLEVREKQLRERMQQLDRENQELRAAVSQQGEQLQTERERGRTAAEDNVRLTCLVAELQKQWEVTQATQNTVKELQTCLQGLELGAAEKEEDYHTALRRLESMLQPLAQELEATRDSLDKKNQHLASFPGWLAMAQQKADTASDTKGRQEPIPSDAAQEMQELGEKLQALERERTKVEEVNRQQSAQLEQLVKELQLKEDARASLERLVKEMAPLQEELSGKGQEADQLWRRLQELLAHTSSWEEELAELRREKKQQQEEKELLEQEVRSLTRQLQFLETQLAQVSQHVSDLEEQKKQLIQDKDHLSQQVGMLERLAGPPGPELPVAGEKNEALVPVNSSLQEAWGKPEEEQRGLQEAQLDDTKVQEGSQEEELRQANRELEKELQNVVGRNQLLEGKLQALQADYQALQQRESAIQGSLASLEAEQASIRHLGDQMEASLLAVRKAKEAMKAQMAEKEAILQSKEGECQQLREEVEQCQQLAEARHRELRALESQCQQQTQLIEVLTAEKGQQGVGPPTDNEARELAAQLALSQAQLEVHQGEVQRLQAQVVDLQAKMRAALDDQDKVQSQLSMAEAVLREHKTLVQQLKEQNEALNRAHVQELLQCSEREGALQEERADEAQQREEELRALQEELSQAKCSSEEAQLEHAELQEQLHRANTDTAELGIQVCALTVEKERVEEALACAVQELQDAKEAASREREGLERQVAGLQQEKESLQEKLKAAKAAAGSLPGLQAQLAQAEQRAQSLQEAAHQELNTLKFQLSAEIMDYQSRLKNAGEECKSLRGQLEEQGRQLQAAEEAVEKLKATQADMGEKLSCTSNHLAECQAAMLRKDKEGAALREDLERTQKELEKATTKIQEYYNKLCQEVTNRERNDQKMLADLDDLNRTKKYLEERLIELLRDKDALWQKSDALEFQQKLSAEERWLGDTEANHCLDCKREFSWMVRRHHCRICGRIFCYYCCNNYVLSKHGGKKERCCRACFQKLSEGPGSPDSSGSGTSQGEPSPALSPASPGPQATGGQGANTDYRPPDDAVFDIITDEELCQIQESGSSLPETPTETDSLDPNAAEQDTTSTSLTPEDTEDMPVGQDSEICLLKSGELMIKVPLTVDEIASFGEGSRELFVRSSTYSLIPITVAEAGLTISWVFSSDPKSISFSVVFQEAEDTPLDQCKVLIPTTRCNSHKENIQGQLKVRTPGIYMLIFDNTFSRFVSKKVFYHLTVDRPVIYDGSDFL
Sequence of UniProt P41567 (P41567 whole entry, looked up): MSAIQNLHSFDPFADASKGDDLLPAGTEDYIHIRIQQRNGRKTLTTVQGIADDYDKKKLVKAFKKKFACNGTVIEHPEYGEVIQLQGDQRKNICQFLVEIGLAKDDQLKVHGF
Sequence of UniProt Q92947 (Q92947 whole entry, looked up): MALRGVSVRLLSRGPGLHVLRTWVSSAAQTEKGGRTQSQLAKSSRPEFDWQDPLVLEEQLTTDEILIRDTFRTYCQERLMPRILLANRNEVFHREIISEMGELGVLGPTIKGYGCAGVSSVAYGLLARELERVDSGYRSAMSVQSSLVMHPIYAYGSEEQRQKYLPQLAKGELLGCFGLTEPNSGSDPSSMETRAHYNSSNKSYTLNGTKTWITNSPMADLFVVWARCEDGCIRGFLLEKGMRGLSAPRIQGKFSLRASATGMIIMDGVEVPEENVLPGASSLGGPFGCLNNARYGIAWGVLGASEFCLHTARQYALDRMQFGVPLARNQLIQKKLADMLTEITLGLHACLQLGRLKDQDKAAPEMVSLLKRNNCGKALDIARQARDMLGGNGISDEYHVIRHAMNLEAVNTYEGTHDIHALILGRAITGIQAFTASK
Sequence of UniProt Q06210 (Q06210 whole entry, looked up): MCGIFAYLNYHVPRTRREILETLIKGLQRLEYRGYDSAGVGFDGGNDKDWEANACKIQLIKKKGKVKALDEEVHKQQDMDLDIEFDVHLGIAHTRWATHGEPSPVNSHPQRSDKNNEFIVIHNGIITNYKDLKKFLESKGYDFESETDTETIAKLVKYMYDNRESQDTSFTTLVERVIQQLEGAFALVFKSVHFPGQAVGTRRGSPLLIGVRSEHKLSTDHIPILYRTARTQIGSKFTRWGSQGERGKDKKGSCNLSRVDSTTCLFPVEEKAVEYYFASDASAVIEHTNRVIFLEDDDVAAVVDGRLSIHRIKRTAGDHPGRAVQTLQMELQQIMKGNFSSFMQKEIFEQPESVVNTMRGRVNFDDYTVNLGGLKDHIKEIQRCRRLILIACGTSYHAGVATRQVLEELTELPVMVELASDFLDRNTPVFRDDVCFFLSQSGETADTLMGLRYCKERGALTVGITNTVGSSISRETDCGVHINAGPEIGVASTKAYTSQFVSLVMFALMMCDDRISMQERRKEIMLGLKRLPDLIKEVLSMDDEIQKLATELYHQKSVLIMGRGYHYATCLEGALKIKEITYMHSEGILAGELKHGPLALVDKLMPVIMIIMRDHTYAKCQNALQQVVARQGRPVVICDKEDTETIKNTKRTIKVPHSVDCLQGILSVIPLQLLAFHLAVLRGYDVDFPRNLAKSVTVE

In the case of FARSA (UniProt Q9Y285), the log2 fold change is 0.045 in the assay with erlotinib; -0.001 in assay [1]; -0.054 in assay [2]; 0.009 in assay [3]; 0 in assay [4]; 0.119 in assay [5]. For the same target, the log2 fold change is -0.005 in assay [6], 0.009 in assay [7], -0.023 in assay [8] and -0.018 with IRAK-1-4 Inhibitor I.
In the case of GFPT1 (UniProt Q06210), the log2 fold change was 0.031 with erlotinib; -0.008 in [1]; 0.003 in [2]; 0.013 in [3]; -0.008 in assay [4]; 0.001 in [5]. Besides, the log2 fold change is -0.014 in assay [6], -0.021 in [7], 0.008 in [8] and 0.006 with IRAK-1-4 Inhibitor I.
As to EXOC6 (UniProt Q8TAG9), the log2 fold change with erlotinib is 0; in [1] it was -0.045; in assay [2], -0.062; in assay [3] it was -0.058; in [4] it was -0.044; in assay [5] it was 0.005. Further, the log2 fold change was -0.043 in assay [6], 0.018 in [7], 0.008 in assay [8] and 0.013 with IRAK-1-4 Inhibitor I.
In the case of FECH isoform 2 (UniProt P22830), the log2 fold change in the assay with erlotinib was 0.101; in assay [1] it was 0.062; in assay [2], -0.321; in [3] it was 0.42; in assay [4], -0.014; in assay [5] it was 0.354. Besides, the log2 fold change is 0.673 in [6], 0.183 in [7], -0.009 in [8] and 0.644 in the assay with IRAK-1-4 Inhibitor I.
For the target EIF2B4 isoform 2 (UniProt Q9UI10), the log2 fold change was 0.031 with erlotinib; 0.027 in [1]; 0.008 in assay [2]; 0.041 in assay [3]; 0.009 in assay [4]; 0.013 in [5]. Further, the log2 fold change in assay [6] is -0.04; in assay [7], -0.006; in assay [8], -0.008; with IRAK-1-4 Inhibitor I, 0.03.
As to EXOC3 (UniProt O60645), the log2 fold change with erlotinib is 0.033; in assay [1], 0.027; in assay [2], 0.006; in assay [3] it was 0.033; in assay [4] it was 0.039; in [5], 0.011. The log2 fold change was -0.04 in assay [6], 0.018 in [7], -0.001 in [8] and 0.013 with IRAK-1-4 Inhibitor I.
As for FMNL1 isoform 3 (UniProt O95466), the log2 fold change in the assay with erlotinib is -0.045; in assay [1], 0.045; in [2] it was -0.006; in [3], -0.102; in assay [4] it was -0.062; in assay [5], -0.004. Besides, the log2 fold change in [6] is 0.018; in assay [7], -0.006; in assay [8] it was 0.019; with IRAK-1-4 Inhibitor I, -0.009.
Turning to FADS1, A0A0A0MR51, the log2 fold change was -0.006 with erlotinib; -0.033 in assay [1]; -0.008 in assay [2]; 0.085 in assay [3]; -0.026 in [4]; -0.012 in [5]. Besides, the log2 fold change in assay [6] is 0.05; in assay [7], -0.002; in assay [8], -0.064; with IRAK-1-4 Inhibitor I, -0.026.
In the case of EIF1 (UniProt P41567), the log2 fold change in the assay with erlotinib was -0.006; in [1], -0.022; in assay [2], 0.063; in assay [3], -0.031; in assay [4] it was -0.004; in assay [5] it was 0.044. The log2 fold change was 0.011 in assay [6], -0.027 in assay [7], -0.023 in assay [8] and 0.02 with IRAK-1-4 Inhibitor I.
Turning to EAPP (UniProt Q56P03), the log2 fold change with erlotinib was 0.012; in assay [1], 0.349 (active); in assay [2], 0.018; in assay [3], 0.098; in assay [4] it was 0.073; in assay [5], 0.011. Besides, the log2 fold change in assay [6] is -0.094; in [7], 0.024; in assay [8], 0.103; with IRAK-1-4 Inhibitor I it was -0.014.
On to EEFSEC (UniProt P57772), for which the log2 fold change was -0.006 in the assay with erlotinib; 0.054 in assay [1]; -0.044 in assay [2]; -0.022 in assay [3]; 0.006 in [4]; -0.044 in [5]. For the same target, the log2 fold change was -0.054 in [6], -0.025 in [7], -0.007 in assay [8] and -0.024 with IRAK-1-4 Inhibitor I.
For GCDH (UniProt Q92947), the log2 fold change with erlotinib was -0.038; in assay [1], 0.1; in assay [2], -0.023; in assay [3], 0.051; in assay [4], 0.089; in assay [5], -0.027. The log2 fold change in assay [6] was 0.009; in assay [7] it was 0; in assay [8], 0; with IRAK-1-4 Inhibitor I, 0.011.
In the case of FYCO1 isoform 4 (UniProt Q9BQS8), the log2 fold change is 0.029 with erlotinib; 0.026 in assay [1]; 0.014 in [2]; -0.01 in [3]; -0.019 in assay [4]; -0.006 in [5]. In addition, the log2 fold change is -0.016 in [6], -0.013 in assay [7], 0.009 in assay [8] and 0 with IRAK-1-4 Inhibitor I.
In the case of EPRS (UniProt P07814), the log2 fold change is 0.028 with erlotinib; 0.032 in assay [1]; -0.007 in [2]; 0.01 in assay [3]; 0.014 in assay [4]; 0.017 in assay [5]. Further, the log2 fold change was -0.026 in assay [6], 0 in assay [7], -0.004 in assay [8] and -0.006 with IRAK-1-4 Inhibitor I.
For the target FANCI (UniProt Q9NVI1), the log2 fold change was 0.012 with erlotinib; -0.031 in [1]; -0.056 in assay [2]; 0.013 in [3]; 0.021 in [4]; -0.001 in [5]. In addition, the log2 fold change was -0.051 in assay [6], -0.008 in assay [7], -0.009 in assay [8] and 0.013 with IRAK-1-4 Inhibitor I.

The values above are taken from the supplement of paper PMC10849652.
